Hits are enriched below; roughly 1.4% of the tested compounds scored in any of these assays.
p53 reactivator – qHTS assay for re-activators of p53 using a Luc reporter | H1299 p53-A138V BP100-luciferase reporter, luminescence, 24 h | Potency, µM (doses to about 92.2 µM), for inactives: at the highest dose activity change, positive = activation, most hits filed as activators | actives 0.063% (n = 320,000) | AID 504706, 2011; also: potency is read from the fitted curve at half-maximal effect; % of control where 0% means no effect; nearly all actives have a fitted effect of over 45% in size
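H1299 (p53-null), stable ts p53-A138V + BP100-Luc; 1000 cells/well, Opti-MEM/10% FBS; cpd 4 pt, 1:5; 24 h, 37 deg C, 5% CO2; detection reagent 10 min RT; luminescence.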
ALOX12 inh – Primary qHTS assay for inhibitors of human arachidonate 12S-lipoxygenase (ALOX12): Round 2. Polyunsaturated fatty acid lipoxygenase ALOX12 (Homo sapiens), P18054. actives 1.1% (n = 580,000). Potency, µM (top dose mostly 108 µM), for the others: at the top dose activity change, negative = inhibition, hits mostly inhibitors. AID 1671190, 2021. purified 12hLO, xylenol orange hydroperoxide absorbance; also: potency is read from the fitted curve at half-maximal effect; % is scaled to controls: 0 for no effect and ±100 for the full control effect
Target sequence (P18054 whole entry, looked up): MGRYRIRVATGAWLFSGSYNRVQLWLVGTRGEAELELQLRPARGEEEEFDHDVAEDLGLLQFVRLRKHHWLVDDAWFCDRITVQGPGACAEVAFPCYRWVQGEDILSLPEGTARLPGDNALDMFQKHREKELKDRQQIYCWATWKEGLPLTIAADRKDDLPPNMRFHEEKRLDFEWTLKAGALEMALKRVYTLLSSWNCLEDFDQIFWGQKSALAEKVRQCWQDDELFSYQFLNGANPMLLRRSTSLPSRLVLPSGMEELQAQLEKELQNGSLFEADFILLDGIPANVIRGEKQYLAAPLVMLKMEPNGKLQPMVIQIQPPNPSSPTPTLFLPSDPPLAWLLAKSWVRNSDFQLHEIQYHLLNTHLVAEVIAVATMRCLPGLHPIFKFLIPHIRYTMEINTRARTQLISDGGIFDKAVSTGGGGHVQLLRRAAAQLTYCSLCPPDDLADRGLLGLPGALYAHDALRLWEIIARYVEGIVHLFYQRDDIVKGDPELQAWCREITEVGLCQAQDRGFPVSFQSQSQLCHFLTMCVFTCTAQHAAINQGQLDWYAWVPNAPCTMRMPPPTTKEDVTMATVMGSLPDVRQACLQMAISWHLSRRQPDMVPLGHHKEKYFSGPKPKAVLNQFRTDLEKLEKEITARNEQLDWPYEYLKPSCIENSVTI
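Purified human 12hLO (150 nM final) in 25 mM Hepes, 0.01% Triton X-100, pH 7.0 was preincubated 15 min at room temperature with compound. Then 40 uM arachidonic acid was added, 30 min. Hydroperoxide was read by Fe-XO absorbance ratio 573/405 nm.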
S-ASM inh – Inhibitors of Secretory Acid Sphingomyelinase (S-ASM): qHTS. AID 504937, 2011. Sphingomyelin phosphodiesterase (Homo sapiens), P17405. placental ASM, HMU-PC fluorogenic substrate, 60 min. actives 0.006% (n = 340,000). Potency, µM (doses to about 57.5 µM), for the others: top-dose activity change, negative = inhibition, usual class: inhibitors; also: potency is read from the fitted curve at half-maximal effect
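Fluorescence read-out (Ex 386 nm, Em 447 nm) after stopping the reaction at pH 10. Enzyme: ASM from human placenta; substrate HMU-PC0, 9 uM final; 60 min, 37 °C. Compound preincubation 10 min, ambient temperature.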
PINK1 modulator – A Quantitative High throughput Screen to Identify Chemical Modulators of PINK1 Expression | PINK1 immunofluorescence, high-content cytometry, 24 h | Potency, µM (highest dose often 76.6 µM), without a hit: at the highest dose activation (PINK1 increase), most hits filed as activators | actives 0.2% (n = 410,000) | AID 624263, 2012; active = well fitted activation curve with a large enough effect; inconclusive = small, poorly fitted or top-dose-only effect; cell line not stated here; also: potency is read from the fitted curve at half-maximal effect; % of control where 0% means no effect; nearly all actives have a fitted effect of over 65% in size
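Stable cell line treated 24 h with compounds at 5 concentrations (CCCP controls), then fixed and immunostained for PINK1 plus nuclear and cell stains; PINK1 immunofluorescence quantified by laser-scanning microplate cytometry.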
CCT chaperon mod – High-Throughput Screening for Modulators of Cytosolic Chaperonin Activity | purified chaperonin ATPase assay, HTRF ADP detection, 30 min | actives 0.3% (n = 360,000) | activity change, % (no concentration beside the values), hits read low; in the data active = activity change below about -30%; also: % is scaled to controls: 0 for no effect and ±100 for the full control effect
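ATPase activity: ADP formed was measured by HTRF Transcreener (665/615 nm ratio) after 30 min at 37 deg C with 10 uM ATP. Compounds screened at one 76 uM concentration against 40 or 20 nM TRiC in Tris pH 7.4/KCl/MgCl2/DTT buffer.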
MmCpn inh – Inhibitors of TCP-1 ring complex (TRiC) of Methanococcus maripaludis (MmCpn): qHTS. Chaperonin Mm-Cpn (Methanococcus maripaludis). purified Mm-Cpn ATPase, ADP Transcreener TR-FRET. Potency, µM (titrated, usually from 76.9 µM), inactives show at the top dose activity, negative = inhibition, actives largely listed as inhibitors. actives 0.031% (n = 330,000); also: potency is read from the fitted curve at half-maximal effect; % is scaled to controls: 0 for no effect and ±100 for the full control effect; nearly all actives have a fitted effect of over 80% in size
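Measured: ADP formation by purified Mm-CPN. Conditions: 25 nM protein, 10 uM ATP, Tris pH 7.4 with Mg2+, K+ and DTT, 37°C for 30 min. Detection: Transcreener HTRF after 30 min at room temperature.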
Active calls of the source: *; ? = inconclusive; . = no result given; ! = a repeat was not active; [ ] = another dose, or the depositor's remark. Unless noted, calls follow the shape of the dose curve; as a rule, active = well fitted curve in the direction sought with a large enough effect; inconclusive = small, poorly fitted or top-dose-only effect, or another doubt; inactive = no such curve, though single readings can be large; an effect the other way counts as inactive or inconclusive.

SMILES	p53 reactivator	ALOX12 inh	S-ASM inh	PINK1 modulator	CCT chaperon mod	MmCpn inh
COc1cc(/C=C/c2ccc(O)cc2)cc(OC)c1	.	?	4%	5%	2	-3%
c1ccc(CN2CCN(Cc3c[nH]c4ccccc34)CC2)cc1	4%	8%	-1%	0%	1	2%
O=C(Nc1ccccc1)O[C@@H]1CO[C@H]2[C@@H]1OC[C@@H]2NC(=S)Nc1ccccc1	.	71µM*	.	.	.	.
CCOc1ccc(NC(=O)NCc2nc(-c3ccc(OCC)cc3)oc2C)cc1	.	-13%	.	.	.	.
O=C(NCC12CC3CC(C1)CC(CNC(=O)c1ccc(Cl)cc1)(C3)C2)c1ccc(Cl)cc1	.	-1%	.	.	.	.
CC(C)CCn1nc(C(=O)NCc2ccc(F)cc2)c2ccccc2c1=O	.	2%	.	.	.	.
Cc1nc2cc(NC(C)C(=O)Nc3ccc(C(C)(C)C)cc3)ccc2o1 (centres undefined)	.	-6%	.	.	.	.
C[C@H](c1ccccc1)N1C[C@H](COCc2ccccc2)Oc2cc(N3CCC[C@H]3CO)ccc2S1(=O)=O	.	50µM*	.	5%	0	.
COC(=O)[C@H]1C[C@@H]1[C@H](N)c1ccccc1	2%	0%	1%	1%	-49*	-3%
Cc1ccccc1-c1nc(NCc2cccnc2)c2ccccc2n1	.	28µM*	.	0%	.	.
Cc1nn2c(c1-c1cccnc1N1CCOCC1)N(CC1CC1)CCC2	.	10µM*	.	.	.	.
CCn1cc(-c2cc(-c3ccccc3OC)nc3c(C)noc23)cn1	.	15%[176 µM]	.	.	.	.
COc1cc(CNc2ncnc3c2ncn3[C@H]2CN(Cc3ccccc3)C[C@@H](COC(C)=O)O2)cc(OC)c1OC	.	-16%	.	3%	-38*	.
Cc1oc(-c2ccc(F)cc2)cc1-c1nn2c(-c3ccco3)nnc2s1	.	11µM*	.	.	.	.
Cc1c(/C=N/n2cnnc2)c2ccccc2n1CCOc1ccc(Cl)cc1	1%	-1%	35µM*	2%	-1	0%
COc1ccc(C(C)NC(=O)Cn2c(C)cc3nc4n(c(=O)c32)CCCC4)cc1 (centres undefined)	.	50µM*	.	.	.	.
Cc1cc(-c2csc(Nc3ccccn3)n2)ccc1F	.	?	-3%	?	-1	-1%
CCN(CC)c1ccc(NS(=O)(=O)c2cc3[nH]c(=O)c(=O)[nH]c3cc2C)c(C)c1	.	45µM*	.	8%	.	.
CN(C)/C=C/C(=O)c1cnc(-c2cccc(Cl)c2)s1	6%	32µM*	-9%	2%	-1	0%
COC(=O)C1=C(CCc2ccccc2)NC(=O)NC1c1ccc(C#N)cc1 (centres undefined)	.	5%	4%	0%	-3	.
COc1ccc(Cc2nnc(SCC(=O)Nc3ccccc3Cl)n2C)cc1	.	22%	.	.	.	.
N#CC(C(=O)CSc1ccc2c(c1)OCCO2)c1nc(-c2ccccc2)cs1 (centres undefined)	.	10µM*	.	.	.	.
CSc1ccc(C2CC(=O)Nc3nc(N)sc32)cc1 (centres undefined)	.	25µM*	.	.	.	.
N#Cc1ccccc1S(=O)(=O)N1CCN(C(=O)NC2CCCC2)CC1	.	16%	.	.	.	.
COc1ccc(C2NC(=O)c3sc(=S)n(-c4ccccc4)c3N2)cc1 (centres undefined)	5%	?	-1%	-1%	1	1%
SMILES	p53 reactivator	ALOX12 inh	S-ASM inh	PINK1 modulator	CCT chaperon mod	MmCpn inh
c1cncc(-c2nc(NCc3cccs3)c3ccccc3n2)c1	2%	-5%	-2%	0%	-3	-3%
O=C(NC(=S)Nc1ccccn1)c1ccc(-c2ccccc2)cc1	?	32µM*	-4%	3%	0	-4%
CC(=O)Nc1ccc(NC(=O)C(c2ccccc2)N2Cc3ccccc3C2=O)cc1 (centres undefined)	.	?	.	17%	.	.
Cc1ccc(C2NC(=O)N(CC(=O)Nc3ccc(C(F)(F)F)cc3)C3=C2C(=O)OC3)cc1 (centres undefined)	.	10µM*	.	.	.	.
Cc1cc(C)n(C(=O)c2cn(C)nc2S(=O)(=O)N2CCN(c3ccccc3Cl)CC2)n1	.	-3%	.	.	.	.
Cc1ccc(F)c(S(=O)(=O)N2CCCC2c2nc3ccccc3[nH]2)c1 (centres undefined)	.	-9%	.	.	.	.
O=C(O)c1cnc(Cl)c(Cl)c1	.	-9%	.	.	.	.
CN(C)S(=O)(=O)n1cc(/C=C(\NC(=O)c2ccccc2)C(=O)N2CCCC2)c2ccccc21	-2%	-24%	-2%	0%	-2	0%
Cc1ccc(NC(=O)c2ccc(NC(=O)C3=CSCCO3)cc2)cc1C	.	-61%	.	.	.	.
Cc1c2c(=O)n(-c3ccc(F)cc3)[nH]c2cc(=O)n1Cc1ccccc1	.	11µM*	.	.	.	.
CN(C)CCOc1ccc(C(C)(C)c2ccccc2)cc1	-2%	?	3%	-2%	-2	-2%
CCc1cccc(OCC(=O)N(C)CC(=O)Nc2cccc(F)c2)c1	-11%	-1%	7%	3%	-1	1%
Cc1oc(-c2ccccc2)nc1CC(=O)NC(C)CN1CCOCC1 (centres undefined)	.	3%	.	.	.	.
Cc1cc2c(cc1C)[n+](C)cn2CC(O)COCc1ccccc1 (centres undefined)	-9%	?	6%	1%[38.3 µM]	-2	1%
N#CC1=C(N)OC2=C(C(=O)CC(c3ccccc3Cl)C2)C1c1ccc(Cl)cc1 (centres undefined)	.	16µM*	.	.	.	.
Cc1ccc(S(=O)(=O)n2cc(C=O)c3ccccc32)cc1	3%	13%	-10%	?	-2	2%
O=C(NC1CCCCC1)C(c1ccc(-c2ccccc2)cc1)n1c(=O)c(-c2ccco2)nc2ccccc21 (centres undefined)	.	45µM*	.	.	.	.
CN(c1ccc(-c2csc(NC3CCCC3)n2)cc1)S(C)(=O)=O	.	16µM*	.	.	.	.
Cc1ccc(-c2nc(SCC(=O)Nc3cc(S(=O)(=O)N4CCCCC4)ccc3Cl)n[nH]2)cc1	20%	-6%	-16%	32µM*	1	0%
CC1(C(=O)N2CC3(CC(c4cccc(NC(=O)CC(c5ccccc5)c5ccccc5)c4)=NO3)C[C@@H]2C(N)=O)CC1 (some centres undefined)	-1%	-15%	-9%	2%	0	1%
Cc1ccc(C(=O)NNC(=S)NC(=O)COc2ccccc2)cc1	-2%	?	-1%	.	1	0%
